Data published in PubChem BioAssay AID588335 (The Scripps Research Institute Molecular Screening Center, 2011).
Out of some 360,000 compounds screened, about 4,500 (1.2%) were called active. The sample holds actives, similar compounds and a random draw of the others, so the mix is not that of the screen. Rule as the data show it: active = inhibition above about 30%; inactive = the rest.

test: GDH-TPI coupling enzyme inhibitors, primary screen, artefact control for M. tuberculosis FBA inhibitor project, biochemical, absorbance, full deck (AID 588335); settings: GDH-TPI coupled enzyme counterscreen, NADH absorbance; at 4.8 µM; hits give high values;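 also: 0% = DMSO wells and 100% = wells lacking the enzyme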

SMILES | inhibition
Cc1ccc2nc(Nc3ncc4c(n3)CC(C)(C)CC4=O)nc(C)c2c1 | 1.22% (inactive)
Cc1ccc(C(=O)Nc2nnc(-c3ccncc3)s2)o1 | 36.5% (active)
CN(C(=O)CSc1nc(C2CC2)nc2ccccc12)c1nc(-c2ccccc2)cs1 | 8.44% (inactive)
COc1ccc(C(=O)N/N=C2\CCS(=O)(=O)c3ccc(F)cc32)cc1OC | 32.9% (active)
COc1ccc(C2NCCCC2c2ccccc2)cc1 (centres undefined) | -3.45% (inactive)
Cc1cc(=O)oc(C)c1C(=O)NCCN(C)Cc1ccccc1 | 45.1% (active)
CCOC(=O)c1c(C)[nH]c(C)c1C(=O)COC(=O)/C=C/c1cccc([N+](=O)[O-])c1 | 5.36% (inactive)
O=C(N/C(=C\c1ccc([N+](=O)[O-])cc1)C(=O)N1CCOCC1)c1cccc(Br)c1 | 28.7% (inactive)
O=C(Nc1ccc2c(c1)nc1n2CCCCC1)c1cc(S(=O)(=O)N2CCOCC2)ccc1Cl | -14.1% (inactive)
COc1ccc(C(=O)Oc2ccc(-c3nnco3)cc2)cc1S(=O)(=O)N1CCOCC1 | 7.83% (inactive)
C/C(=C(\C#N)C(=O)NCCCN1CCOCC1)N(C)C | 7.8% (inactive)
Cc1cn(C2CC(O)C(CO)O2)c(=O)n(CCCc2ccccc2)c1=O (centres undefined) | -7.8% (inactive)
O=C(CNC(=O)Cc1ccccc1)NCC(=O)OCC(=O)c1ccccc1Cl | 4.58% (inactive)
CCOc1ccc(/C=C(/NC(=O)c2ccccc2)C(=O)NCCC(=O)O)cc1 | 0.32% (inactive)
Cc1cccc(S(=O)(=O)N2CN(CC3CCCO3)c3nc4ccccc4nc32)c1 (centres undefined) | 11.8% (inactive)
COc1ccc(CC(=O)Nc2cc(S(=O)(=O)N3CCCCC3)ccc2N2CCN(C)CC2)cc1 | -4.44% (inactive)
O=C(CCNC(=O)c1ccccc1Cl)NN=Cc1ccco1 | 10.8% (inactive)
CCn1c(NC(=O)c2nn(C)cc2Br)nc2ccccc21 | 6.37% (inactive)
CC(=O)c1ccc(N2CCN(C(=O)C3CCN(S(=O)(=O)c4ccc5c(c4)CC(C)N5C(=O)C4CC4)CC3)CC2)cc1 (centres undefined) | 23.5% (inactive)
O=C(N/N=C/c1ccco1)c1ccc(C(=O)N/N=C/c2ccco2)o1 | 47.5% (active)
CCOC(=O)c1sc(NC(=O)c2sc(C)nc2C)nc1C | 34.6% (active)
O=C(N/C(=C\c1ccc(O)cc1)C(=O)N1CCCCC1)c1ccccc1 | 9.79% (inactive)
O=C(Cc1ccccc1)Nc1cccc(C(=O)N/N=C/c2ccco2)c1 | 12.2% (inactive)
O=C(CNC(=O)C1COc2ccccc2O1)N/N=C/c1cc(Br)c(O)c(Br)c1 (centres undefined) | 33.5% (active)

SMILES | inhibition
Cc1ccccc1N1CC(C(=O)Nc2ccc3c(c2)OCO3)CC1=O (centres undefined) | 7.55% (inactive)
COc1ccc2sc(-c3ccc(N(C)C)cc3)c(-c3ccc4cc[nH]c4c3)c2c1 | 33.5% (active)
NC(=O)Cn1cc(/C=N\NS(=O)(=O)c2ccccc2)c2ccccc21 | 8.87% (inactive)
CCCCc1cc(=O)oc2cc(C)cc(OCc3nn[nH]n3)c12 | 22% (inactive)
CCn1c(O)c(N=NC(=O)c2cccc(S(=O)(=O)N3CCCCC3)c2)c2ccccc21 | 4.32% (inactive)
CC(NC(=O)C(=O)N/N=C/c1ccc(Cl)cc1)c1ccccc1 (centres undefined) | -6.35% (inactive)
CCN1C(=O)[C@H]2[C@@H](c3ccc(SC4CCCCC4)c(OC)c3)N[C@@](Cc3ccccc3)(C(=O)OC)[C@H]2C1=O | 9.48% (inactive)
CN1CCCc2cc(C#N)c(=O)[nH]c21 | 34.1% (active)
CCOC(=O)c1cc2cc(C)ccc2[nH]1 | 8.07% (inactive)
CC(=O)c1sc(NC(=O)C2=NN(c3ccccc3)C(=O)CC2)nc1C | 29.1% (inactive)
O=C(NCc1cccnc1)c1cccnc1Sc1ccc(Cl)cc1 | -0.62% (inactive)
COC(=O)Cc1cnc(NC(=O)CSc2nc(C(C)C)cc(=O)[nH]2)s1 | -1.15% (inactive)
CC(/C=N/NC(=O)c1cc(-c2ccc3ccccc3c2)n[nH]1)=C\c1ccco1 | 17% (inactive)
Cc1cc[n+](-c2[nH]c(=O)sc2/C=N/NC(=O)c2ccccc2[O-])cc1C | 30.5% (inactive)
NCCCCCC(=O)N/N=C/c1ccc2nccnc2c1 | 26.5% (inactive)
Cc1ccc(C(=O)N/C(=C/c2ccc(-c3cccc([N+](=O)[O-])c3)o2)C(=O)NCCCN(C)C)cc1 | 58.5% (active)
O=C1NC(c2ccccc2)=NC1(Nc1ccccn1)C(F)(F)F (centres undefined) | -8.86% (inactive)
CC(NC(=O)c1ccc(Cl)cc1)C(=O)N1CCCCC1 (centres undefined) | 8.65% (inactive)
COc1ccc(C(=O)CCC(=O)Nc2cccnc2)c(OC)c1 | -6.9% (inactive)
Cc1ccc(C(=O)N/C(=C\c2cn(C)c3ccccc23)C(=O)N2CCN(C)CC2)cc1 | 18.5% (inactive)
O=C1N=C(N2CCOCC2)S/C1=C\C=C/c1ccccc1 | 31.1% (active)
Cc1ccc(-n2ncc3c2CC(C)(C)CC3NC(=O)Cc2c(C)noc2C)cc1 (centres undefined) | 2.41% (inactive)
CN(CCC1CCOCC1)Cc1cn[nH]c1-c1ccc(-c2ccccc2)cc1 | 13% (inactive)
CCNC(=S)N(CCN(CC)CC)Cc1cc2cc3c(cc2[nH]c1=O)OCCO3 | 27.9% (inactive)

SMILES | inhibition
N#CC1(Nc2ccc3c4c(cccc24)CC3)CCCCC1 | 18.6% (inactive)
CCCCn1c(N)c(N(CCOC)C(=O)c2sc3ccccc3c2Cl)c(=O)[nH]c1=O | 0% (inactive)
COc1ccc(OC)c(/C=C/C(=O)c2ccc3c(c2)OCO3)c1 | 7.32% (inactive)
COC(=O)c1cnn2c(C(F)(F)F)cc(-c3ccco3)nc12 | 16.7% (inactive)
Cc1cccc(N2O[C@H]3C=CC2CCCC3)n1 | -10.9% (inactive)
CC(C)OC(=O)c1ccc(COc2ccc3ccc(=O)oc3c2)o1 | 6.9% (inactive)
O=C(NNS(=O)(=O)c1ccccc1C(F)(F)F)c1cc2ncc(C(F)(F)F)cc2s1 | 12.3% (inactive)
Cc1cc(N(C)C)cc(C)[n+]1[O-] | -1.57% (inactive)
CC1=C(C(=O)Nc2cc(C)ccn2)C(c2cnn(C)c2)C2=C(CC(c3ccccc3)CC2=O)N1 (centres undefined) | 16.7% (inactive)
CCCCSc1[nH]c(=O)c(C(=O)OCC)cc1C#N | 36.1% (active)
O=C(CC(=O)c1cccnc1)c1ccccc1 | 31.5% (active)
CC(C)NC(=O)NCCCCCCS(C)=O (centres undefined) | 16.7% (inactive)
O=c1c2sccc2nc(SCc2cc(=O)n3ccccc3n2)n1-c1ccc(Br)cc1 | 32.1% (active)
Brc1ccc(CN2CC[C@H]3C=CCc4cccc(c43)C2)cc1 | 6.9% (inactive)
CCCCCCCC(=O)OC(CN1CCCCCC1)CN1CCCC1=O (centres undefined) | 4.02% (inactive)
O=c1[nH]c2c(c(=O)n1-c1ccccc1)CCO2 | 6.88% (inactive)
O=C(NCCCn1ccnc1)/C(=C\c1ccccc1F)NC(=O)c1ccccc1 | -0.75% (inactive)
CN(C)c1ccc(Nc2c3c4c(cccc4n(C)c2=O)C(=O)c2ccccc2-3)cc1 | 5.68% (inactive)
COc1ccc(/C=C/C(=O)OCC(=O)NC2CCCCCC2)cc1OC | 27.3% (inactive)
COc1ccccc1/C=C/C1=NC(=C\N(C)C)/C(=O)O1 | 32.5% (active)
CCOC(=O)c1cccnc1NC(=O)c1ccncc1 | -7.37% (inactive)
CSc1nc2nc3c(c(=O)n2[nH]1)CCC3 | 5.66% (inactive)
O=C(CN1C(=O)NC2(CCCC2)C1=O)OCCOc1ccc(F)cc1 | -5.15% (inactive)
Cc1[nH]c2ccccc2c1/C=C(/C#N)C(=O)NC(C)C | 6.92% (inactive)

SMILES | inhibition
COc1cccc(C(=O)NC(=O)Nc2nc(C)cc(C(F)(F)F)n2)c1 | -10% (inactive)
COc1ccc(OC)c(-n2cc3c(=O)n(C)c(=O)n(C)c3c2)c1 | 17.5% (inactive)
CCOC(=O)c1ccc(N/C(=N/S(=O)(=O)c2ccccc2)c2ccccc2)cc1 | 10.9% (inactive)
O=C(NN=CC=Cc1ccccc1)C(O)C(O)C(=O)NN=CC=Cc1ccccc1 (centres undefined) | 20.2% (inactive)
O=c1oc2c(CN3CCCCC3)c(O)ccc2c2c1CCCCC2 | 30.6% (active)
CC(C)(C)CC(C)(C)NCC(O)COCCOc1ccc(Br)cc1 (centres undefined) | -7.87% (inactive)
COc1ccccc1/C=C/C(=O)NC(=S)N1CCOCC1 | 18.2% (inactive)
Nc1nc(NCCCN2CCOCC2)nc(Nc2ccccc2)c1[N+](=O)[O-] | 28.5% (inactive)
O=C(/C=C/c1ccco1)NC(=S)Nc1ccccc1Br | 35.7% (active)
CCCOc1ccc2c3c(c(=O)oc2c1OCCC)CCC3 | 13.5% (inactive)
NC(=O)CCC(NS(=O)(=O)c1ccc(Cl)cc1)C(=O)NCc1ccccc1Cl (centres undefined) | 5.93% (inactive)
Cc1ccc(S(=O)(=O)NCc2cn3ccsc3n2)c(C)c1 | 7.83% (inactive)
CC(CNS(=O)(=O)c1ccc(Br)cc1)CN(C)C (centres undefined) | -2.58% (inactive)
Cc1ccc(NC2=NC(c3ccccc3)n3c(nc(C)cc3=O)N2)cc1 (centres undefined) | 4.69% (inactive)
Cc1cc2c(cc1C)NC(c1ccccn1)C1=C(CC(C)(C)CC1=O)N2 (centres undefined) | 29.6% (inactive)
COc1cc(/C=C(/NC(=O)c2ccccc2)C(=O)Nc2cccc(O)c2)c([N+](=O)[O-])cc1OC | 11.6% (inactive)
Cc1ccc(S(=O)(=O)Nc2nc(C)cc(N/N=C/c3ccc(O)cc3)n2)cc1 | 31.1% (active)
CC/C(=N\NC(=O)c1ccccc1O)c1c(O)n(Cc2ccccc2)c(=O)[nH]c1=O | 57% (active)
CCOc1ccc2[nH]c(C(=O)N/N=C/c3cccc(OC)c3OC)cc2c1 | 42.1% (active)
CC(C)Oc1ccc(C2NC(=O)NC2=O)cc1 (centres undefined) | 1.41% (inactive)
O=C1N=C(N2CCOCC2)CS1 | -6.56% (inactive)
CCN(c1ccc(NC(=O)COC(=O)CCc2nc3ccccc3n2-c2ccccc2)cc1)C(C)C | 8.52% (inactive)
